Screening data: PubChem, National Center for Advancing Translational Sciences (NCATS)
Sampled rows, rich in hits. Any-hit rate of the full collection: about 15%.
Pf growth 96h: inhibits malaria parasite growth, 96 h | 320,000 compounds, 6.9% hits | P. falciparum luciferase reporter growth, 96 h | Potency, µM (highest dose often 28.7 µM), hits mostly inhibitors
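Cell-based qHTS: luciferase-tagged P. falciparum in erythrocytes (2% hematocrit, 0.05% parasitemia final) incubated with compounds for 96 hours, 37 C, 5% CO2; luciferase detection reagent then added and luminescence measured.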
Pf growth 48h: P. falciparum growth inhibition at 48 hours (one generation); P. falciparum luciferase growth in erythrocytes, 48 h; Potency, µM (highest dose often 28.7 µM), hits mostly inhibitors; 310,000 compounds, 5.9% hits; AID 504832
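First compound was added to culture medium, then infected red cells at 0.1% parasitemia and 2% hematocrit (final). After incubation at 37 C under 5% CO2, luciferase detection reagent was dispensed and light output recorded.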
SARS PLpro yeast: SARS-CoV PLP inhibition in yeast; Potency, µM (series often up to 32.9 µM), hits mostly activators; S. cerevisiae expressing SARS-CoV PLpro, growth rescue; 330,000 compounds, 0.19% hits; calls by dose curve; further: nearly all actives have a fitted effect of over 55% in size
HCMV antiviral: human cytomegalovirus inhibition; HFF cells, HCMV-luciferase reporter, 72 h; stronger effect = lower value; activity change, negative = inhibition, % at 57.5 µM; 410,000 compounds, 4.5% hits; AID 1259415; in the data active means activity change below about -60%; inconclusive means no clear call, values can overlap the other calls; inactive means above about -39%
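Two compound doses tested in HFFs infected with HCMV-luciferase, MOI 1 PFU/cell, 72 h at 37C. Lysate luminescence read with OneGlo; data normalized against buffer-only and 10uM Salinomycin inhibitor controls.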
HCV inh: HCV inhibition | Huh7.5.1 HCVcc-Cre infection, luciferase reporter, 44 h | 340,000 compounds, 3.4% hits | Potency, µM (titrated, usually from 41.8 µM), actives largely listed as inhibitors
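Whole-lifecycle infectious HCVcc-Cre system; cells 1,000/well, compound then virus (~0.5 moi) added 4 h after plating, 44 h culture. Luciferase read 15 sec following 15 min substrate incubation, room temp.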
Sm TGR block: inhibitors of Schistosoma mansoni thioredoxin glutathione reductase; Q962Y6; purified TGR, DTNB reduction, TNB absorbance 405 nm; Potency, µM (titrated, usually from 114 µM), hits mostly inhibitors; 360,000 compounds, 3% hits; AID 485364; further: nearly all actives have a fitted effect of over 60% in size
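TGR 20 nM + NADPH 100 uM (dispensed conc.), cpd preinc 15 min RT; start with NADPH (500 uM addition) then DTNB (15 mM addition). Kinetic TNB absorbance, 405 nm filter. Four-parameter Hill fit across titration.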
A number is an active result; i = inactive; ? = inconclusive; nt = no result given; [ ] = remark or other dose. Unless noted, the call rests on the fitted dose curve; in most records, active means well fitted curve in the direction sought with a large enough effect; inconclusive means small, poorly fitted or top-dose-only effect, or another doubt; inactive means no such curve, though single readings can be large; an effect the other way counts as inactive or inconclusive.

SMILES	Pf growth 96h	Pf growth 48h	SARS PLpro yeast	HCMV antiviral	HCV inh	Sm TGR block
COC(=O)[C@]12CCCCC=C1N(Cc1ccc3c(c1)OCO3)C(=O)[C@H](CC(=O)NCC13CC4CC(CC(C4)C1)C3)C2	nt	nt	nt	i	nt	nt
O=C(Nc1ccc(S(=O)(=O)N(Cc2ccccc2)c2ccccc2)cc1)c1ccc([N+](=O)[O-])cc1	nt	nt	nt	i	nt	i
COc1ccc(N2CCN(S(=O)(=O)CCNC(=O)C3CC3)CC2)cc1	i	i	i	i	i	i
COc1cc(O)c(CCO)c2c1C(=O)C[C@@H](C)O2	1.85µM	i	i	i	?	i
CCN1/C(=C/C=C/C=C/C=C/c2sc3ccccc3[n+]2CC)Sc2ccccc21	i	?	i	-96	?	40µM
COc1ccc(-c2nc3c(Br)c(N)c(Br)cc3o2)cc1	?	2.3µM	i	i	?	i
Cc1ccc2nc(C(=O)N3CCc4c([nH]c5ccccc45)C3c3ccccn3)cn2c1 (centres undefined)	9.3µM	i	i	i	i	i
Cc1ccc(NC(=O)c2cccc(OCc3c(C)noc3C)c2)c(C)c1	?	i	i	i	?	i
O=C(O)c1ccc(N/N=C/C2=C(N3CCOCC3)C(=C\c3ccccc3)/CC2)cc1	i	?	i	i	i	18µM
Cc1ccc([N+](=O)[O-])cc1S(=O)(=O)n1ccnc1C	i	5.2µM	i	i	i	i
COc1ccccc1-c1cn[nH]c1-c1ccc(OCc2ccc([N+](=O)[O-])cc2)cc1O	i	?	i	i	i	i
N[C@@]1(C(=O)O)CC[C@@H](C(=O)O)C1	i	i	nt	i	i	i
CCOc1cc(C(c2c(C)[nH][nH]c2=O)c2c(C)[nH][nH]c2=O)cc(Cl)c1O	?	i[0.00184 µM]	i	i	i	35µM
COC(=O)/C=C1\OC(C)c2ccccc21 (centres undefined)	nt	nt	nt	i	nt	nt
CC(C)(C)c1ccc(C(=O)NCC2CCCN2S(=O)(=O)c2ccccc2)cc1 (centres undefined)	13µM	9.3µM	i	i	?	i
CN1CCC(=O)N([C@H](COc2ccccc2)Cc2ccccc2)CC1	?	i	i	i	i	i
Cc1ccc([N+](=O)[O-])cc1S(=O)(=O)N1CCN(C)CC1	i	i	i	i	i	nt
COc1cc(NC(=O)CSc2ccc(-c3sc(C)nc3C)nn2)cc(OC)c1	nt	nt	nt	i	nt	i
CC(C)CNS(=O)(=O)c1ccc(CC(C)C)cc1	i	i	i	i	i	i
Cc1ccc(C)c(NC(=O)CCc2nc(-c3ccc(C(C)(C)C)cc3)no2)c1	nt	nt	nt	i	nt	i
COc1ccc(-c2nc(N)ncc2-c2ccccc2)c(O)c1	i	i	i	?	i	i
Nc1c(C(=O)NCCN2CCOCC2)c2nc3ccccc3nc2n1-c1ccc2c(c1)OCO2	2.9µM	?	i	?	i	i
Cc1ccccc1C(=O)OCC(=O)N1CC(=O)Nc2ccccc21	nt	nt	nt	i	nt	nt
COc1ccc(C(=O)C2CCCN(C(=O)c3ccc(CSC)o3)C2)cc1F (centres undefined)	i	i	i	i	i	28µM
O=C(Cc1ccc(NC(=O)C2CCCN(C(=O)CCc3ccccc3)C2)cc1)Nc1cccc(C(=O)N2CCCCC2)c1 (centres undefined)	nt	nt	nt	?	7.94µM	nt
SMILES	Pf growth 96h	Pf growth 48h	SARS PLpro yeast	HCMV antiviral	HCV inh	Sm TGR block
CCCc1noc2c1/C(=N\O)CC(c1ccccc1)C2 (centres undefined)	?	9.3µM	i	i	i	i
COc1cc2cc(CN(CCc3cccc(C)c3)C(=S)NCCCN(C)C)c(=O)[nH]c2cc1OC	i	13µM	i	-90	?	i
CCCCCCSc1cc(-c2nc3ccc(Cl)cn3c2NCCCC)ccc1OC	i	?	i	?	i	i
CC(C)(C)c1ccc(CSc2cnn(C(C)(C)C)c(=O)c2Cl)cc1	?	?	i	-77.8	?	i
CC(C)(C)C(=O)Nc1nnc([C@H]2C[C@H](O)[C@@H](CO)O2)s1	nt	nt	nt	i	nt	nt
CCN(CC)S(=O)(=O)c1cccc(N2CC(O)=C(c3ccccc3)C2=N)c1	2.6µM	2.6µM	i	i	i	i
CCOc1ccc(Oc2ccc(Cl)cc2NC(=O)CCNC(C)=O)cc1	?	i	i	-65.5	i	i
O=C(NC1CC2CCCC(C1)N2C1CC1)NC12CC3CC(CC(C3)C1)C2 (centres undefined)	i	i	i	nt	i	i
O=C(CSc1nnc(-c2c[nH]c3ccccc23)o1)N(Cc1ccccc1)c1ccc(F)cc1	?	7.4µM	i	nt	?	i
Cc1cc(-c2nnc3n2N=C(c2ccccc2)CS3)n[nH]1	?	i	i	i	?	i
C#CCOCCOCCOCCNc1nc(N2CCN(C(=O)Cn3cc(CCCCN)nn3)CC2)nc(N2CCN(C(=O)[C@H](CCCCN)n3cc(CCCC)nn3)CC2)n1	?	?	i	i	i	i
Cc1ccccc1C(=O)N1CCC(C(=O)Nc2cc(C(F)(F)F)ccc2N2CCCC2)CC1	10.4µM	i	i	i	i	i
Cc1ccc(S(=O)(=O)NC23CC4CC(CC(C4)C2)C3)cc1	?	15µM	i	i	?	i
O=C(Nc1ccncc1NC(=O)c1cccc([N+](=O)[O-])c1)c1cccc([N+](=O)[O-])c1	2.33µM	?	i	i	?	i
O=C(c1cccc(C(=O)N2CCN(c3ccccc3F)CC2)c1)N1CCN(c2ccccc2F)CC1	i	13µM	i	i	i	i
CCCS(=O)(=O)c1nc(S(=O)(=O)c2ccc(C)cc2)c(NCc2ccccc2Cl)s1	nt	nt	nt	i	nt	i
CC1CCN(c2cc(N3CCN(C(=O)c4ccc(F)c(F)c4)CC3)c([N+](=O)[O-])cc2F)CC1	i	i	i	?	?	i
Cc1ccc(C(=O)NCC2CCCN2S(=O)(=O)c2ccc(C)cc2)cc1 (centres undefined)	10µM	?	i	i	i	i
O=C(CN1C(=O)S/C(=C\c2ccccc2Cl)C1=O)NCCCn1ccnc1	i	i	i	?	i	i
CCOc1ccccc1CNC(=O)C1CCN(c2nc3ccccc3o2)CC1	i	i	i	i	i	i
COC(=O)C1=C(C)NC2=C(C(=O)CCC2)C1c1ccc(-c2ccsc2C(=O)OC)o1 (centres undefined)	12µM	?	i	i	i	?
O=C(CSc1nc2ncccc2o1)Nc1ccc(Cl)cc1F	nt	nt	nt	i	nt	i
O=C(Cc1ccccc1)NCCSCc1ccco1	i	nt	i	i	i	i
Cc1c(NC(=O)CN2C(=O)NC3(CCCCC3)C2=O)c(=O)n(-c2ccccc2)n1C	?	i	i	i	i	i
O=C(NNc1c2ccccc2nc2ccccc12)c1ccc(Cl)cc1	i	13µM	i	i	?	i
